PubChem BioAssay (Tox21)
Where “and” joins values, the source holds several entries; their conditions need not be identical. Equal entries are not always repeated. Inconclusive results are not listed. A call without a number means that no potency is given here. Calls of active or inactive are those of the source. Unless noted, calls come from the whole dose curve; as a rule, active = well fitted curve in the direction sought with a large enough effect in the repeat runs; inconclusive = weak or mixed curves; inactive = no such curve, though single readings can be large; an effect the other way counts as inactive or inconclusive.

Tests used:
[1] = qHTS assay to identify small molecule antagonists of the estrogen related receptor (ERR) signaling pathway from Tox21 library - cell viability counter screen (AID 1224834); note: nearly all actives have a fitted effect of over 30% in size; note: potency is the fitted concentration of half-maximal effect
How it was run: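 Seeded ERR cells were rested 6 h at 37 C/5% CO2 before compounds, positive and negative controls or DMSO were added. Incubation continued for 17.5 h, and viability was then quantified by CellTiter-Fluor fluorescence.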

[2] = qHTS assay to identify small molecule agonists of the constitutive androstane receptor (CAR) signaling pathway - cell viability counter screen (AID 1224836); note: nearly all actives have a fitted effect of over 45% in size; note: potency is the fitted concentration of half-maximal effect
How it was run: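 HepG2 cells stably carrying hCAR and a CYP2B6-2.2kb reporter were plated 4 h, then given compounds at 15 concentrations plus PK11195 (final 0.75 uM). After 23 h at 37 C, viability was read by CellTiter-Fluor fluorescence.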

[3] = qHTS assay to identify small molecule antagonists of the constitutive androstane receptor (CAR) signaling pathway - cell viability counter screen (AID 1224837); note: nearly all actives have a fitted effect of over 45% in size; note: potency is the fitted concentration of half-maximal effect
How it was run: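 To flag cytotoxic false antagonists, HepG2 hCAR/CYP2B6-2.2kb cells were treated 23 hr with 15-concentration compound series and 50 nM CITCO at 37 C/5% CO2; CellTiter-Fluor fluorescence was the measured end point.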

[4] = molecular target: Nuclear receptor subfamily 1 group I member 3 (Homo sapiens) (UniProt Q14994); test: qHTS assay to identify small molecule antagonists of the constitutive androstane receptor (CAR) signaling pathway (AID 1224838); note: nearly all actives have a fitted effect of over 40% in size; note: potency is the fitted concentration of half-maximal effect
Chain of Nuclear receptor subfamily 1 group I member 3 (Homo sapiens) (Q14994 whole entry, looked up): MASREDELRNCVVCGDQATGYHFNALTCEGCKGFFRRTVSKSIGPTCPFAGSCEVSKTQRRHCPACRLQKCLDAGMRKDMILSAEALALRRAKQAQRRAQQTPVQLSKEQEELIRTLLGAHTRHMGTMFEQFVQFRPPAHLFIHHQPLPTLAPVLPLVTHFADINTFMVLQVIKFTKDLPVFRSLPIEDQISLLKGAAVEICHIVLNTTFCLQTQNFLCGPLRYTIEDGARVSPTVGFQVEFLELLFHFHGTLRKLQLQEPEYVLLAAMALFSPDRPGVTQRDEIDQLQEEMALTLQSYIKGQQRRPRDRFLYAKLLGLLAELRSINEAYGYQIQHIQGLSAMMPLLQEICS
How it was run: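 Human hepatoma HepG2 cells expressing hCAR and a CYP2B6 promoter (2.2 kb) luciferase construct; compound titration (15 points) with 50 nM CITCO final, 24 h at 37 C/5% CO2; luminescence via ONE-Glo after 30 min at room temperature.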

[5] = molecular target: Nuclear receptor subfamily 1 group I member 3 (Homo sapiens) (UniProt Q14994); test: qHTS assay to identify small molecule agonists of the constitutive androstane receptor (CAR) signaling pathway (AID 1224839); note: nearly all actives have a fitted effect of over 15% in size; note: potency is the fitted concentration of half-maximal effect;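 for activation: HepG2 cells stably carrying human CAR and a CYP2B6 luciferase reporter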
How it was run: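 HepG2 cells stably expressing hCAR and a CYP2B6-2.2kb luciferase reporter were treated with compounds at 15 concentrations plus 0.75 uM PK11195 (final) for 24 h at 37 C; luminescence was read after ONE-Glo addition.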

[6] = qHTS assay to identify small molecule antagonists of the estrogen related receptor signaling pathway with the pleiotropic PPARgamma coactivator (PGC) from Tox21 10K library - cell viability counter screen (AID 1224840; active = well fitted cell-killing curve with a large enough effect in the repeat runs, not every such curve was filed as active; note: nearly all actives have a fitted effect of over 40% in size; note: potency is the fitted concentration of half-maximal effect)
How it was run: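 Seeded PGC/ERR cells (2,000/well, 6 h, 37 C/5% CO2) get compound by pin tool; 17.5 h incubation at 37 C; CellTiter-Fluor added, 30 min, fluorescence measured.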

[7] = qHTS assay to identify small molecule agonists of the hypoxia (HIF-1) signaling pathway - cell viability counter screen (AID 1224844; calls by dose curve; note: nearly all actives have a fitted effect of over 50% in size; note: potency is the fitted concentration of half-maximal effect)
How it was run: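 HRE-bla ME-180; 0.5% dFBS; cpd 17 h, 37C, 5% CO2; CellTiter-Glo lum., 30 min RT, post-FRET read, same wells.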

[8] = qHTS assay to identify small molecule agonists of H2AX (AID 1224845; active = well fitted activation curve with a large enough effect in the signal ratio in the repeat runs, not every such curve was filed as active; the % refers to the signal ratio)
How it was run: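 Wild-type CHO-K1 cells plated overnight, then exposed 3 hr at 37C to compounds at 15 concentrations (0.76% DMSO). Lysed, then HTRF anti-pH2AX(S139)-cryptate/anti-H2AX-d2 detection after 24 hr at room temperature; emissions 665 and 620 nm.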

[9] = qHTS RealTime-Glo MT Cell Viability Assay in HepG2 cells - 24 hour (AID 1224867); note: nearly all actives have a fitted effect of over 50% in size; note: potency is the fitted concentration of half-maximal effect
How it was run: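 Luminescence read-out: viable HepG2 cells reduce a prosubstrate to a NanoLuc substrate, giving a signal proportional to live cell number. Reads taken at 0, 8, 16, 24, 32 and 40 h of compound exposure at 37 C.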

[10] = qHTS RealTime-Glo MT Cell Viability Assay in HEK293 cells - 32 hour (AID 1224868); note: nearly all actives have a fitted effect of over 50% in size; note: potency is the fitted concentration of half-maximal effect
How it was run: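 Nonlytic real-time viability readout: viable cells convert prosubstrate to NanoLuc substrate, giving luminescence proportional to live cell number. HEK293, 600 cells/well, compound added after 5 h, continuous culture at 37 C.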

[11] = A CellTox Green Cytotoxicity Assay to monitor cytotoxicity in HEK293 cells - 0 hour (AID 1224869); note: nearly all actives have a fitted effect of over 50% in size
How it was run: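 Tox21 screen in HEK293: membrane-impermeant cyanine dye fluoresces on binding dead-cell DNA; compound pinned 5 h post-seeding, plates held at 37 C, signal read repeatedly through 40 h.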

[12] = qHTS RealTime-Glo MT Cell Viability Assay in HepG2 cells - 40 hour (AID 1224870); note: nearly all actives have a fitted effect of over 50% in size; note: potency is the fitted concentration of half-maximal effect
How it was run: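 HepG2 cells mixed with RealTime-Glo MT reagents (NanoLuc plus cell-permeant prosubstrate) were seeded at 600 cells/well, incubated 5 h at 37 C/5% CO2, then pinned with compounds in DMSO; nonlytic luminescence tracked viability during 40 h treatment.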

[13] = qHTS assay to identify small molecule antagonists of the estrogen related receptor signaling pathway with the pleiotropic PPARgamma coactivator (PGC) from Tox21 10K library (AID 1224841; call rule not given here; note: potency is the fitted concentration of half-maximal effect)
How it was run: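 Test chemicals dissolved in DMSO were applied to pre-incubated (6 h) PGC/ERR cells at 2,000 cells/well for an 18 h, 37 C treatment; reporter luminescence was then read using One-Glo.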

[14] = qHTS assay to identify small molecule agonists of the estrogen related receptor signaling pathway with the pleiotropic PPARgamma coactivator (PGC) from Tox21 10K library (AID 1224842); note: nearly all actives have a fitted effect of over 15% in size; note: potency is the fitted concentration of half-maximal effect
How it was run: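 PGC/ERR reporter cells (NTP line) were seeded 2,000 per well, rested 6 h at 37 C/5% CO2, then pin-dosed with compounds in DMSO for 18 h at 37 C; luciferase read by One-Glo luminescence after 30 min at room temperature.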

[15] = qHTS assay to identify small molecule agonists of the hypoxia (HIF-1) signaling pathway (AID 1224846; active = well fitted activation curve with a large enough effect in the signal ratio in the repeat runs, not every such curve was filed as active; the % refers to the signal ratio)
How it was run: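 Reporter induction in HRE-bla ME-180 cells is taken as agonism: cells sit 5 hrs after plating, receive compounds or DMSO only, incubate 17 hrs at 37C under 5% CO2, and are loaded with CCF4-AM for beta-lactamase FRET measurement.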

[16] = qHTS assay to identify small molecule agonists of H2AX - cell viability counter screen (AID 1224847; calls by dose curve; note: nearly all actives have a fitted effect of over 30% in size; note: potency is the fitted concentration of half-maximal effect)
How it was run: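 Wild-type CHO-K1 cells (10% FBS medium) were plated overnight at 37C, exposed to compounds at 15 concentrations for 3 hr at 37C (0.76% DMSO final), and viability was read as CellTiter-Glo luminescence after 30 min at room temperature.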

[17] = qHTS assay to identify small molecule antagonists of the estrogen related receptor (ERR) signaling pathway from Tox21 library (AID 1224848); note: nearly all actives have a fitted effect of over 50% in size; note: potency is the fitted concentration of half-maximal effect
How it was run: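 Tox21 10K compounds in DMSO tested for ERR pathway antagonism in NTP's ERR cell line; 18 h, 37 C exposure; ONE-Glo luminescence.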

[18] = qHTS assay to identify small molecule agonists of the estrogen related receptor (ERR) signaling pathway from Tox21 library (AID 1224849; calls by dose curve; note: nearly all actives have a fitted effect of over 15% in size); conditions: ERR reporter cell line, ONE-Glo luciferase, 18 h; at 92.4 µM (top of the series) unless noted
How it was run: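 Tox21 compounds tested for ERR agonism in an NTP reporter cell line: 18 h treatment at 37 C, then ONE-Glo luminescence.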

[19] = molecular target: Thyrotropin receptor (Homo sapiens) (UniProt P16473); test: qHTS assay to identify small molecule agonists of the thyroid stimulating hormone receptor (TSHR) signaling pathway (AID 1224843; calls by dose curve; note: nearly all actives have a fitted effect of over 45% in size; note: potency is the fitted concentration of half-maximal effect)
Chain of Thyrotropin receptor (Homo sapiens) (P16473 whole entry, looked up): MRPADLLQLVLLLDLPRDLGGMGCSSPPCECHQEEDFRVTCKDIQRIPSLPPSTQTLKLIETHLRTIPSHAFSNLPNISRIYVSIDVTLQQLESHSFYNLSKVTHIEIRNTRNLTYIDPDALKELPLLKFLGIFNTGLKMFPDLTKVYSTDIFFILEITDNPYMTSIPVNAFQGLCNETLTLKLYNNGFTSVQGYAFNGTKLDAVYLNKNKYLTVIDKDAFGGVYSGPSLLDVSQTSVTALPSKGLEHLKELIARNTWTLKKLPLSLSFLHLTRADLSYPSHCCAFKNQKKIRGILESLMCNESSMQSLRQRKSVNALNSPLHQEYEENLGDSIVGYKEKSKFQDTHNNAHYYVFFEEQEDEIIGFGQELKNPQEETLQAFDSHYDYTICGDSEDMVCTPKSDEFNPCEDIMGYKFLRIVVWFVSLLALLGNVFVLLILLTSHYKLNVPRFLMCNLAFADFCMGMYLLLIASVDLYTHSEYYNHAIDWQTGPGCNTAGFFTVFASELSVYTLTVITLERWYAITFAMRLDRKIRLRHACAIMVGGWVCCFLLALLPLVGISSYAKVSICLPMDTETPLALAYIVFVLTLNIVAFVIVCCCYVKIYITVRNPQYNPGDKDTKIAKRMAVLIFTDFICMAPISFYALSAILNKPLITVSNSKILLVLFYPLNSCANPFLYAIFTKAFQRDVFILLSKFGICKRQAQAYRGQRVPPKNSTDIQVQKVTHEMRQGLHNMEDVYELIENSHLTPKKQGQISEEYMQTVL
How it was run: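 Using 15 concentrations per compound in triplicate, cAMP production was monitored in TSHR-HEK293 cells after 30 min compound incubation at RT; HTRF reagents followed, with fluorescence intensity recorded after 1 h.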

[20] = molecular target: Luciferin 4-monooxygenase (Photinus pyralis) (UniProt P08659); test: qHTS assay to identify small molecule inhibitors of firefly luciferase (AID 1224835); note: nearly all actives have a fitted effect of over 25% in size; note: potency is the fitted concentration of half-maximal effect
Chain of Luciferin 4-monooxygenase (Photinus pyralis) (P08659 whole entry, looked up): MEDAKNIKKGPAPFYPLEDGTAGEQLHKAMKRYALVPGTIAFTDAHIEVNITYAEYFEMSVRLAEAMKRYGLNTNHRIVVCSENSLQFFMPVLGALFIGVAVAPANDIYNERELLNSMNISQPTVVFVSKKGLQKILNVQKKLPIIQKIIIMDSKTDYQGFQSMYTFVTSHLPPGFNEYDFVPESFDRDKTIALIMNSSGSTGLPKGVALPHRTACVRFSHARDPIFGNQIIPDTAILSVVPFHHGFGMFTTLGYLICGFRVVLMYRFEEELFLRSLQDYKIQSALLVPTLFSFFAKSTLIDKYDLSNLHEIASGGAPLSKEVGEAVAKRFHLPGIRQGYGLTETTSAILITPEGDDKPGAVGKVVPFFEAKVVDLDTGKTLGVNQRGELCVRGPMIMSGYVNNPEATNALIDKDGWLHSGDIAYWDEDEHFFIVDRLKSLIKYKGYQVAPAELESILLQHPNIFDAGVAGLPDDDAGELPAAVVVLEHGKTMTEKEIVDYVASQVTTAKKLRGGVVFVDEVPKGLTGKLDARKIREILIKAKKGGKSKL
How it was run: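 Quantitative HTS format; KM concentrations of both substrates. Purified P. pyralis FLuc activity quantified from luminescence images.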

| SMILES | Potency [1] | Potency [2] | Potency [3] | Potency [4] | Potency [5] | Potency [6] | Potency [7] | Potency [8] | Potency [9] | Potency [10] | Potency [11] | Potency [12] | Potency [13] | Potency [14] | Potency [15] | Potency [16] | Potency [17] | activity change, positive = activation [18] | Potency [19] | Potency [20] |
| --- | --- | --- | --- | --- | --- | --- | --- | --- | --- | --- | --- | --- | --- | --- | --- | --- | --- | --- | --- | --- |
| CC(C)[C@@H](Nc1ccc(C(F)(F)F)cc1Cl)C(=O)OC(C#N)c1cccc(Oc2ccccc2)c1 (some centres undefined) | inactive | inactive | inactive | inactive | inactive | inactive | inactive | inactive | inactive | inactive | inactive | inactive | – | – | – | – | – | – | – | – |
| BrCC(Br)(Br)Br | inactive | inactive | inactive | inactive | inactive | inactive | – | inactive | – | 45.3 µM (active) | inactive | inactive | inactive | inactive | inactive | inactive | inactive | 15.6% (inactive) | – | – |
| CC(Cc1ccc(O)cc1)NCC(O)c1cc(O)cc(O)c1 (centres undefined) | inactive | inactive | inactive | inactive | inactive | inactive | inactive | inactive | inactive | inactive | inactive | inactive | – | – | – | inactive | – | – | 0.841 µM (active) | – |
| CCCCC(CC)COC(=O)c1ccccc1C(=O)OCC(CC)CCCC (centres undefined) | inactive | – | – | inactive | 17.2 µM (active) | inactive | inactive | inactive | – | inactive | inactive | inactive | – | – | inactive | inactive | – | – | 3.86 µM (active) | inactive |
| COc1c2c(cc3c1OCO3)CCN(C)C2 | inactive | inactive | inactive | inactive | – | inactive | inactive | inactive | inactive | inactive | inactive | inactive | – | – | inactive | inactive | – | – | inactive | – |
| COP(=S)(OC)Oc1nc(Cl)c(Cl)cc1Cl | inactive | inactive | inactive | inactive | – | inactive | – | inactive | inactive | inactive | inactive | inactive | inactive | inactive | inactive | inactive | inactive | -11.3% (inactive) | inactive | – |
| CCCCc1ccccc1 | inactive | – | – | inactive | inactive | inactive | inactive | inactive | inactive | inactive | inactive | inactive | – | – | – | inactive | – | – | inactive | inactive |
| O=C1C2(Cl)C3(Cl)C4(Cl)C(Cl)(Cl)C5(Cl)C3(Cl)C1(Cl)C5(Cl)C24Cl (centres undefined) | 53.6 µM (active) and 58.5 µM (active) | 60.1 µM (active) | 60.1 µM (active) | 23.9 µM (active) and 52.2 µM (active) | inactive | 47.8 µM (active) and 58.5 µM (active) | 21.5 µM (active) | – | – | 19.2 µM (active) and 41.8 µM (active) | inactive | 54 µM (active) and 46.9 µM (active) | 53.6 µM (active) | inactive | – | 49.6 µM (active) and 96.5 µM (active) | 26.9 µM (active) and 58.5 µM (active) | -74.4% (inactive) and -66.3% (inactive) | – | – |
| Oc1cccc(Cl)c1Cl | inactive | inactive | inactive | inactive | inactive | inactive | – | inactive | inactive | – | inactive | – | – | inactive | inactive | inactive | – | -30.2% (inactive) | – | – |
| FC(F)C(F)(F)OCC(Cn1cncn1)c1ccc(Cl)cc1Cl (centres undefined) | 43 µM (active) | – | – | – | – | 60.8 µM (active) | inactive | inactive | – | – | inactive | – | – | – | inactive | 112 µM (active) | – | – | – | inactive |
| [O]=[Cr][O][Cr]=[O] | inactive | inactive | inactive | inactive | inactive | inactive | inactive | inactive | inactive | inactive | inactive | – | – | – | inactive | inactive | – | – | – | – |
| c1ccc2c(c1)cc1ccc3cccc4ccc2c1c34 | inactive | – | – | – | – | – | inactive | inactive | – | inactive | inactive | inactive | inactive | 22.1 µM (active) | – | inactive | inactive | 61.3% (active) | inactive | 10.2 µM (active) |
| O=[N+]([O-])c1cc(C(F)(F)F)c(Cl)c([N+](=O)[O-])c1Nc1ncc(C(F)(F)F)cc1Cl | 27.3 µM (active) | 15.4 µM (active) | 15.4 µM (active) | 13.7 µM (active) | inactive | 8.63 µM (active) | 6.92 µM (active) | – | 21.9 µM (active) | 1.74 µM (active) | inactive | – | – | – | – | 50.5 µM (active) | – | – | – | – |
| CC[C@H](C)[C@H]1O[C@]2(C=C[C@@H]1C)C[C@@H]1C[C@@H](C/C=C(\C)[C@@H](O[C@H]3C[C@H](OC)[C@@H](O[C@H]4C[C@H](OC)[C@@H](NC)[C@H](C)O4)[C@H](C)O3)[C@@H](C)/C=C/C=C3\CO[C@@H]4[C@H](O)C(C)=C[C@@H](C(=O)O1)[C@]34O)O2 | 8.63 µM (active) | 12.2 µM (active) | 9.69 µM (active) | 13.7 µM (active) | inactive | 6.86 µM (active) | 21.9 µM (active) | – | 9.77 µM (active) | 4.9 µM (active) | inactive | – | – | – | – | 16 µM (active) | – | – | – | – |
| O=C(CCCCl)c1ccc(F)cc1 | inactive | inactive | inactive | inactive | – | inactive | inactive | inactive | inactive | inactive | inactive | – | inactive | inactive | inactive | inactive | inactive | 7.87% [at 42.5 µM] (inactive) | – | – |
